Source: the supplement of paper PMC6411743
± gives the standard deviation of the averaged measurements. About 6,200 targets were measured; listed, in parts, are those with the largest changes and a random draw of the rest.

Compound: Nc1ncnc2c1ncn2[C@@H]1O[C@H](COP(=O)(O)OP(=O)(O)NP(=O)(O)O)[C@@H](O)[C@H]1O [adenylyl imidodiphosphate]
Assay: NP40-soluble protein abundance relative to vehicle (solubility fold change) (ratio); higher = more soluble protein in presence of AMP-PNP
In short: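 Jurkat crude lysate (Dounce-homogenised) was treated with eight concentrations from 0.1 to 10 mM for 10 min at room temperature, then 3 min at 37 °C. It was solubilised with 0.8% NP40 and benzonase (60 min, 4 °C) and ultracentrifuged, and the supernatant was TMT-labelled for LC-MS/MS. Intensities were vsn-normalised, and the value is the fold change against the NP40-processed vehicle per replicate, from three independent experiments.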

Sequence of UniProt P11182 (P11182 whole entry): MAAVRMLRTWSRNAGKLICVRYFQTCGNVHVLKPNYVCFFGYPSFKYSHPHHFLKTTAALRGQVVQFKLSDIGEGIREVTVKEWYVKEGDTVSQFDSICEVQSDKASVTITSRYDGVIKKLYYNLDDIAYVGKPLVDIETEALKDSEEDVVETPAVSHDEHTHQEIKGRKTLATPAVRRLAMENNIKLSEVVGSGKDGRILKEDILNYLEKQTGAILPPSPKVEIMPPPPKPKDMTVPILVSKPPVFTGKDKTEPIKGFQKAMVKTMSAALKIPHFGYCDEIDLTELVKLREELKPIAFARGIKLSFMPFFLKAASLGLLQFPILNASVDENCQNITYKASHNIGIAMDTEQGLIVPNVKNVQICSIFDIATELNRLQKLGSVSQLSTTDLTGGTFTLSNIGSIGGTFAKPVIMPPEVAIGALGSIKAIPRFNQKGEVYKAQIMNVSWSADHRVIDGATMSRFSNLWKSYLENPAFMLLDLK
Sequence of UniProt P10412 (P10412 whole entry): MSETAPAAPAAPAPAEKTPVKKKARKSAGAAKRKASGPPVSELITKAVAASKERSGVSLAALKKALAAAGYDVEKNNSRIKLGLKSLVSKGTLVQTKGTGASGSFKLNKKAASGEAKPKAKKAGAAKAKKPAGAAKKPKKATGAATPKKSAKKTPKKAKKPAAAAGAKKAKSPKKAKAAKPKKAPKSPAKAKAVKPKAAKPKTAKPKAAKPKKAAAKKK
Sequence of UniProt P52824 (P52824 whole entry, one chain of several): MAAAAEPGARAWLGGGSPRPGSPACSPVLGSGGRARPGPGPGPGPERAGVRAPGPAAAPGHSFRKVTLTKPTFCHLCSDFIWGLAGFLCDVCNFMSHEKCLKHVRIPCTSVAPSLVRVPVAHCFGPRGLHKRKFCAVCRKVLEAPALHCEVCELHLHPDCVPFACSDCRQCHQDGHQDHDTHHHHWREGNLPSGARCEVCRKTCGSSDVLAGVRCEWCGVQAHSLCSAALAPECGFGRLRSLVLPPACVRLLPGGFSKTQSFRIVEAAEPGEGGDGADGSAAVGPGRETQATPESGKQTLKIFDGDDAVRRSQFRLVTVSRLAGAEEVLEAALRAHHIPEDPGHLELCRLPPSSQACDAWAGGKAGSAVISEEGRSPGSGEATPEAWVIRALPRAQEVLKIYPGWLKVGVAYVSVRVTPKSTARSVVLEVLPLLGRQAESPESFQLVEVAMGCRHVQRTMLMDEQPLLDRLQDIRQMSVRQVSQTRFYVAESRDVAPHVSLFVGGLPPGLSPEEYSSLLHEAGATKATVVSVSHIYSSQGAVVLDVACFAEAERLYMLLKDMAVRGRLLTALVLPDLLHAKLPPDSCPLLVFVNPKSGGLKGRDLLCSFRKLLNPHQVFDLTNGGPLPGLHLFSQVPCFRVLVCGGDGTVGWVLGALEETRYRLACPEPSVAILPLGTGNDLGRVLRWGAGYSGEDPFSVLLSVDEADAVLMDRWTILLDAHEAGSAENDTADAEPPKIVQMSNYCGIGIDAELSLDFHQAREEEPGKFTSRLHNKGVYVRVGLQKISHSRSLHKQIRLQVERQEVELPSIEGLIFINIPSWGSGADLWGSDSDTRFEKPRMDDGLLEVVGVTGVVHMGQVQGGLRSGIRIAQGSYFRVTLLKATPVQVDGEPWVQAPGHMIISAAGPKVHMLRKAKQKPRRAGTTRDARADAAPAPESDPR
Sequence of UniProt Q05048 (Q05048 whole entry): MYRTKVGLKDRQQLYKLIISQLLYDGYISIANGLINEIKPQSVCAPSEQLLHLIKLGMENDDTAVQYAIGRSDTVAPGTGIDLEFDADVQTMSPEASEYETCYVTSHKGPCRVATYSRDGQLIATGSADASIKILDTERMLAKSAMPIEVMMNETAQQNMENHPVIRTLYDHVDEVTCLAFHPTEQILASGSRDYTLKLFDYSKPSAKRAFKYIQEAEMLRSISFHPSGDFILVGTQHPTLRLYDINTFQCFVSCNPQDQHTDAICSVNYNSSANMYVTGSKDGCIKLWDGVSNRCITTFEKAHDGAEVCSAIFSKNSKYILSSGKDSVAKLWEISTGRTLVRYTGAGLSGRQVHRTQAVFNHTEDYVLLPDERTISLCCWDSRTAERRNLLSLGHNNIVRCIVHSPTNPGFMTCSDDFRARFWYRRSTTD
Sequence of UniProt Q12788 (Q12788 whole entry): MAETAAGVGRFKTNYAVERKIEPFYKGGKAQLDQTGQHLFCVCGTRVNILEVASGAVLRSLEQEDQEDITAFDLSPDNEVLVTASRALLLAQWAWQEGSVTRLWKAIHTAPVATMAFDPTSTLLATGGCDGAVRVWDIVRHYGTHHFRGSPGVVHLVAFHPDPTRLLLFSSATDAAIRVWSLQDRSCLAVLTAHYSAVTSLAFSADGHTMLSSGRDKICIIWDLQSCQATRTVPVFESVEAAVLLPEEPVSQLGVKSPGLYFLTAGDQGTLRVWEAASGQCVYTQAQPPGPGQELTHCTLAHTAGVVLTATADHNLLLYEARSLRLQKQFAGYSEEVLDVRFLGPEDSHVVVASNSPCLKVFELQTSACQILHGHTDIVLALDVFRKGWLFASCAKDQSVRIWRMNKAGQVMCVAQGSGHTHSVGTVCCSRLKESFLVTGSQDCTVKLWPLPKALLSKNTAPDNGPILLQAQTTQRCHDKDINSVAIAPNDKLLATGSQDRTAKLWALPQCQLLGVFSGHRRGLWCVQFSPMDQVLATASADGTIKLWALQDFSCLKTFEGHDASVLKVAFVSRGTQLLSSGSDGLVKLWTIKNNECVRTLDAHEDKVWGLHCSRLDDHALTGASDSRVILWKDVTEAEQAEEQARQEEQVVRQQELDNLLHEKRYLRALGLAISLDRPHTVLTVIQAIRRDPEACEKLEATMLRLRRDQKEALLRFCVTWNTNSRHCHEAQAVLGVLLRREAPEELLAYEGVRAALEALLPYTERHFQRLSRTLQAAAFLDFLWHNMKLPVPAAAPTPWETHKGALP
Sequence of UniProt Q13153 (Q13153 whole entry): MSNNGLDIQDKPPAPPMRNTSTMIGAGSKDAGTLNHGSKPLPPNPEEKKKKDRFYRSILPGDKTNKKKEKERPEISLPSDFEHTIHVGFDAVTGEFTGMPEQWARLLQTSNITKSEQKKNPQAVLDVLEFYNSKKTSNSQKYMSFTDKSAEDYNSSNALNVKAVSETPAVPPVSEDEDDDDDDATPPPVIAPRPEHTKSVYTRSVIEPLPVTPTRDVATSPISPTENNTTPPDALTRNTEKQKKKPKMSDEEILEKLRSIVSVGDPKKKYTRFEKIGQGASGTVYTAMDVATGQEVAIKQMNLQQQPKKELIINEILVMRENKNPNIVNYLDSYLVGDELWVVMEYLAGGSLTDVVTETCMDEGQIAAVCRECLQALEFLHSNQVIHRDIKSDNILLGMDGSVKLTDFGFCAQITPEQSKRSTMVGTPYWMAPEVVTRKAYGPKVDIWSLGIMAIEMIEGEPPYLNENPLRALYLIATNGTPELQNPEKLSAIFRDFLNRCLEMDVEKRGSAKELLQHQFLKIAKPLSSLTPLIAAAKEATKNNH
Sequence of UniProt P62318 (P62318 whole entry): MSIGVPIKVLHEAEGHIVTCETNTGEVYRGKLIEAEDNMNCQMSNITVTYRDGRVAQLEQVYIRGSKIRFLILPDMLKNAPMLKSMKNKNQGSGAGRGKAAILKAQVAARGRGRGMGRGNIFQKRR
Sequence of UniProt Q13105 (Q13105 whole entry): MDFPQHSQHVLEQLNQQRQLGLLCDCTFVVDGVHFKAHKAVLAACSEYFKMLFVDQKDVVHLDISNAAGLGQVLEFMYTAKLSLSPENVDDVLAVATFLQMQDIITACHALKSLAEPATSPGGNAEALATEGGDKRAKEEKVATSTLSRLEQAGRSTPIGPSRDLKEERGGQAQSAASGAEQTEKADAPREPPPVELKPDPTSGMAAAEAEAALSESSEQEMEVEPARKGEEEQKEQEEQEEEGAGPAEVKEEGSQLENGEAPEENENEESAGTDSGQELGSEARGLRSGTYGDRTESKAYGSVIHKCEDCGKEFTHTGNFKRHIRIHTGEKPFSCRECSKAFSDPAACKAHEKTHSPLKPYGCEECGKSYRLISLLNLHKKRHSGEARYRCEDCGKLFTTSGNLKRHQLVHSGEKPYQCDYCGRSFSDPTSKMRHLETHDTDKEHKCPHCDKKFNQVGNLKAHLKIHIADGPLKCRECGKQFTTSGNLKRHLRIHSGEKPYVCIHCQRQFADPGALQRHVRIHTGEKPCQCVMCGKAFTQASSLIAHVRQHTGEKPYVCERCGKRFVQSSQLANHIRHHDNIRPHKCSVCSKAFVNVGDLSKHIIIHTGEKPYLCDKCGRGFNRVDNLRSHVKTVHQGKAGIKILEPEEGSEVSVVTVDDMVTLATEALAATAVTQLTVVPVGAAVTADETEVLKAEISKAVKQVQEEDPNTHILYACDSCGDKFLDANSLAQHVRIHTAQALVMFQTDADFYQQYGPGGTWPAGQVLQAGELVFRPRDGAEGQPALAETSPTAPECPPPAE
Sequence of UniProt O94763 (O94763 whole entry): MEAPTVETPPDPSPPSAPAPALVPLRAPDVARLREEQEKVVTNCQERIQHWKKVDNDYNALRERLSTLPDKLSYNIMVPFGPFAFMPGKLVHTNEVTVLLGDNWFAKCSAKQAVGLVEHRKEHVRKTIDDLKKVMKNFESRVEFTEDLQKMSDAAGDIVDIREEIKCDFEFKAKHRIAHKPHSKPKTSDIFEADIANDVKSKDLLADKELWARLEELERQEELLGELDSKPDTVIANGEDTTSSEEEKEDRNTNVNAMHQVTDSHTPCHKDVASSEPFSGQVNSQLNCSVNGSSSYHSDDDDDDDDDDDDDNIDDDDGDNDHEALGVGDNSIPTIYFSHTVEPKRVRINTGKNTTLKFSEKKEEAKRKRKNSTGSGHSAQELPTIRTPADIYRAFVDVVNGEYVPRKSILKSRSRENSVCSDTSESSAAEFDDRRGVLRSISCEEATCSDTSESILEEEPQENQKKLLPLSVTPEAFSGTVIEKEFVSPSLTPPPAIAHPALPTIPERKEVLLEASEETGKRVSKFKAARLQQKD
Sequence of UniProt P18859 (P18859 whole entry, one chain of several): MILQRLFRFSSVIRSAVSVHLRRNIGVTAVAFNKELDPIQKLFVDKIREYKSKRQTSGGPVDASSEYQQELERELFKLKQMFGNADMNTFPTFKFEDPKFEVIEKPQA

Target	NP40-soluble protein abundance (concentration: 1mM)	NP40-soluble protein abundance (concentration: 2mM)	NP40-soluble protein abundance (concentration: 4mM)	NP40-soluble protein abundance (concentration: 6mM)	NP40-soluble protein abundance (concentration: 8mM)	NP40-soluble protein abundance (concentration: 10mM)
UniProt Q13243	1.1 ± 0.056	1.2 ± 0.091	1.17 ± 0.07	1.19 ± 0.013	1.208 ± 0.0093	1.36 ± 0.12
HSD17B4 (UniProt P51659)	1.01 ± 0.034	0.967 ± 0.026	1.04 ± 0.041	1.09 ± 0.058	1.12 ± 0.033	1.1 ± 0.034
NCKAP1L (UniProt P55160)	0.975 ± 0.021	0.905 ± 0.085	0.955 ± 0.027	0.955 ± 0.072	0.975 ± 0.046	0.914 ± 0.037
UniProt P98082|P98082-2|P98082-3	1.016 ± 0.0042	1.03 ± 0.042	1.042 ± 0.0097	1.016 ± 0.004	1.017 ± 0.0048	1.035 ± 0.0064
ECHS1 (UniProt P30084)	0.9976 ± 0.0068	0.9885 ± 0.006	0.955 ± 0.029	0.994 ± 0.02	0.963 ± 0.017	0.961 ± 0.015
DBT (UniProt P11182)	0.977 ± 0.14	1.01 ± 0.12	1.01 ± 0.15	0.999 ± 0.2	0.971 ± 0.14	1.03 ± 0.19
LCP2 (UniProt Q13094)	1.02 ± 0.027	1.05 ± 0.053	0.992 ± 0.034	0.98 ± 0.0097	0.955 ± 0.042	0.947 ± 0.061
UniProt Q12872|Q12872-2	1.04 ± 0.04	1.11 ± 0.061	1.12 ± 0.043	1.17 ± 0.097	1.2 ± 0.1	1.33 ± 0.1
UniProt O95104|O95104-3|O95104-2	1.1 ± 0.033	1.22 ± 0.083	1.26 ± 0.039	1.34 ± 0.14	1.39 ± 0.071	1.46 ± 0.063
ACTR1B (UniProt P42025)	1 ± 0.062	0.927 ± 0.12	0.983 ± 0.071	0.986 ± 0.029	0.965 ± 0.063	0.961 ± 0.091
UniProt P00167|P00167-2	0.995 ± 0.028	0.984 ± 0.033	0.936 ± 0.036	0.992 ± 0.011	0.948 ± 0.021	0.966 ± 0.012
RPL7 (UniProt P18124)	0.966 ± 0.094	0.953 ± 0.039	0.962 ± 0.07	0.895 ± 0.056	0.902 ± 0.097	0.985 ± 0.024
UniProt P48047	0.907 ± 0.042	0.912 ± 0.041	0.896 ± 0.051	0.96 ± 0.087	0.974 ± 0.045	0.938 ± 0.1
CSTF1 (UniProt Q05048)	0.9781 ± 0.0088	0.931 ± 0.075	1 ± 0.015	1 ± 0.015	1.069 ± 0.0036	1.02 ± 0.046
UniProt P11388|P11388-2|P11388-3|P11388-4	1.66 ± 0.082	1.72 ± 0.05	1.82 ± 0.16	1.98 ± 0.14	2.04 ± 0.24	2.13 ± 0.27
UniProt Q01826|Q01826-2	1.03 ± 0.033	1.07 ± 0.05	1.03 ± 0.051	0.985 ± 0.037	0.985 ± 0.026	1.01 ± 0.05
UniProt Q06787|Q06787-3|Q06787-5|Q06787-8|Q06787-9|Q06787-7	1.05 ± 0.04	1.11 ± 0.013	1.1 ± 0.02	1.22 ± 0.066	1.24 ± 0.016	1.36 ± 0.02
UniProt Q13163|Q13163-2|Q13163-3|Q13163-4	0.968 ± 0.026	1.01 ± 0.041	1.02 ± 0.057	0.958 ± 0.049	0.933 ± 0.019	0.941 ± 0.022
RPS3A (UniProt P61247)	0.96 ± 0.052	0.931 ± 0.044	0.918 ± 0.11	0.895 ± 0.081	0.83 ± 0.057	0.947 ± 0.11
UniProt P52824|H0YA20	0.978 ± 0.0098	0.979 ± 0.023	0.955 ± 0.028	0.99 ± 0.025	0.96 ± 0.039	0.986 ± 0.03

Target	NP40-soluble protein abundance (concentration: 1mM)	NP40-soluble protein abundance (concentration: 2mM)	NP40-soluble protein abundance (concentration: 4mM)	NP40-soluble protein abundance (concentration: 6mM)	NP40-soluble protein abundance (concentration: 8mM)	NP40-soluble protein abundance (concentration: 10mM)
PAK1 (UniProt Q13153)	0.989 ± 0.035	1.05 ± 0.046	0.989 ± 0.036	0.981 ± 0.013	0.926 ± 0.032	0.975 ± 0.041
SDHB (UniProt P21912)	0.976 ± 0.045	1 ± 0.056	0.987 ± 0.063	1.03 ± 0.079	1.02 ± 0.075	1.04 ± 0.052
UniProt P17812	0.932 ± 0.03	0.873 ± 0.06	0.91 ± 0.033	0.96 ± 0.077	0.97 ± 0.04	0.924 ± 0.044
UniProt P01112	1.06 ± 0.026	1.04 ± 0.016	1.03 ± 0.021	1 ± 0.062	1.06 ± 0.021	1.01 ± 0.025
UniProt P62805	0.903 ± 0.073	0.951 ± 0.018	0.964 ± 0.046	1.12 ± 0.18	1.25 ± 0.16	1.52 ± 0.25
UniProt P56282|P56282-3|P56282-2	0.973 ± 0.03	0.933 ± 0.065	0.968 ± 0.026	0.952 ± 0.036	0.942 ± 0.041	0.951 ± 0.045
UniProt P38159|P38159-2	1.12 ± 0.09	1.34 ± 0.094	1.34 ± 0.037	1.53 ± 0.16	1.58 ± 0.19	1.82 ± 0.16
UniProt P26038|V9GZ54	0.967 ± 0.13	1.06 ± 0.14	0.988 ± 0.13	0.916 ± 0.088	0.935 ± 0.012	0.936 ± 0.067
UniProt P15170-2|P15170-3|H3BSV8	0.993 ± 0.025	0.955 ± 0.035	0.96 ± 0.01	0.995 ± 0.012	0.964 ± 0.014	0.968 ± 0.043
MPP1 (UniProt Q00013)	1.01 ± 0.015	0.964 ± 0.035	1.01 ± 0.028	0.978 ± 0.028	1.01 ± 0.048	0.986 ± 0.034
ERAL1 (UniProt O75616)	0.7647 ± 0.0038	0.6675 ± 0.0031	0.716 ± 0.036	0.681 ± 0.011	0.674 ± 0.062	0.636 ± 0.04
TPM4 (UniProt P67936)	1.21 ± 0.19	1.42 ± 0.15	1.27 ± 0.3	1.35 ± 0.3	1.44 ± 0.047	1.24 ± 0.16
UniProt P41227|P41227-2	1.02 ± 0.036	1.07 ± 0.06	1.09 ± 0.03	1.15 ± 0.081	1.12 ± 0.052	1.18 ± 0.039
UniProt Q02078-2|Q02078-4|Q02078-6|Q02078-5	1.0199 ± 0.0007	1.03 ± 0.017	1.023 ± 0.0072	0.98 ± 0.014	0.9784 ± 0.0097	0.98 ± 0.053
UniProt P18859|P18859-2|A8MUH2	0.948 ± 0.053	0.899 ± 0.032	0.867 ± 0.062	0.834 ± 0.05	0.825 ± 0.063	0.857 ± 0.026
HNRNPH2 (UniProt P55795)	0.9889 ± 0.0045	0.934 ± 0.086	0.946 ± 0.028	0.947 ± 0.023	0.9566 ± 0.0082	0.908 ± 0.019
BANF1 (UniProt O75531)	2.32 ± 0.38	2.76 ± 0.16	3 ± 0.25	3.73 ± 0.25	4.03 ± 0.2	4.25 ± 0.21
SURF6 (UniProt O75683)	1.05 ± 0.056	1.12 ± 0.092	1.1 ± 0.057	1.17 ± 0.095	1.14 ± 0.12	1.22 ± 0.088
TBL3 (UniProt Q12788)	1.07 ± 0.02	1.15 ± 0.05	1.21 ± 0.023	1.35 ± 0.027	1.46 ± 0.024	1.53 ± 0.075
HMGN1 (UniProt P05114)	1.23 ± 0.1	1.36 ± 0.18	1.28 ± 0.074	1.57 ± 0.15	1.54 ± 0.16	1.89 ± 0.36

Target	NP40-soluble protein abundance (concentration: 1mM)	NP40-soluble protein abundance (concentration: 2mM)	NP40-soluble protein abundance (concentration: 4mM)	NP40-soluble protein abundance (concentration: 6mM)	NP40-soluble protein abundance (concentration: 8mM)	NP40-soluble protein abundance (concentration: 10mM)
UniProt P52948|P52948-2|P52948-5|P52948-6	1.07 ± 0.047	1.1 ± 0.015	1.13 ± 0.018	1.22 ± 0.056	1.28 ± 0.02	1.417 ± 0.011
DBI (UniProt P07108)	1.04 ± 0.064	1.06 ± 0.055	0.987 ± 0.015	0.96 ± 0.041	0.928 ± 0.025	0.997 ± 0.1
UniProt P60866|P60866-2	0.932 ± 0.061	0.906 ± 0.058	0.883 ± 0.13	0.91 ± 0.04	0.889 ± 0.043	0.929 ± 0.13
UniProt P62701	0.95 ± 0.063	0.87 ± 0.091	0.879 ± 0.11	0.873 ± 0.065	0.821 ± 0.071	0.851 ± 0.13
UniProt Q02880|Q02880-2	1.56 ± 0.036	1.63 ± 0.041	1.77 ± 0.12	1.88 ± 0.19	1.95 ± 0.18	2.01 ± 0.25
RFX1 (UniProt P22670)	1.04 ± 0.016	1.03 ± 0.015	1.03 ± 0.03	1 ± 0.033	1.01 ± 0.025	0.995 ± 0.02
UniProt P33981|P33981-2	1.04 ± 0.027	1.021 ± 0.0069	1.05 ± 0.033	1.018 ± 0.01	1.02 ± 0.034	1.03 ± 0.036
UniProt O94763	1.05 ± 0.048	1.13 ± 0.06	1.05 ± 0.05	1.02 ± 0.1	0.962 ± 0.063	1.02 ± 0.059
UniProt Q13105|Q13105-2|Q13105-3	1.01 ± 0.06	1.011 ± 0.0042	1.03 ± 0.028	1.04 ± 0.057	1.04 ± 0.051	1.07 ± 0.072
PCNA (UniProt P12004)	1.008 ± 0.0098	0.998 ± 0.012	0.957 ± 0.012	0.973 ± 0.015	0.951 ± 0.018	0.935 ± 0.024
GLRX3 (UniProt O76003)	1.04 ± 0.026	1.02 ± 0.011	0.99 ± 0.027	0.9932 ± 0.0036	0.989 ± 0.031	0.976 ± 0.055
NUP155 (UniProt O75694)	0.983 ± 0.046	0.919 ± 0.062	1 ± 0.025	0.98 ± 0.039	1.01 ± 0.035	1 ± 0.023
UniProt P20073|P20073-2	0.966 ± 0.053	0.996 ± 0.093	0.989 ± 0.069	0.998 ± 0.086	1.04 ± 0.052	0.995 ± 0.096
HIST1H1C (UniProt P16403)	1.02 ± 0.05	1.13 ± 0.042	1.07 ± 0.023	1.17 ± 0.06	1.2 ± 0.095	1.54 ± 0.15
SUB1 (UniProt P53999)	0.923 ± 0.049	1 ± 0.19	0.916 ± 0.088	1 ± 0.089	0.997 ± 0.043	1.02 ± 0.11
DNAJC3 (UniProt Q13217)	0.978 ± 0.031	0.9648 ± 0.0063	0.973 ± 0.011	1.01 ± 0.014	0.985 ± 0.021	0.999 ± 0.022
UniProt P62318|P62318-2	1.07 ± 0.086	1.12 ± 0.12	1.19 ± 0.099	1.22 ± 0.017	1.29 ± 0.09	1.32 ± 0.056
GTF2F2 (UniProt P13984)	1 ± 0.011	1.06 ± 0.023	1.04 ± 0.019	1.07 ± 0.018	1.07 ± 0.015	1.103 ± 0.0083
UniProt P61289|P61289-2	0.983 ± 0.064	0.955 ± 0.12	0.808 ± 0.23	0.886 ± 0.17	0.999 ± 0.037	0.968 ± 0.1
HIST1H1E (UniProt P10412)	1.04 ± 0.06	1.15 ± 0.09	1.12 ± 0.05	1.25 ± 0.15	1.24 ± 0.23	1.56 ± 0.14
